Measurements published in PubChem BioAssay AID2108 (National Center for Advancing Translational Sciences (NCATS), 2009).
Records with an inconclusive call do not appear. Activity calls are given as the source filed them. Calls come from the whole dose curve; as a rule, active = well fitted curve in the direction sought with a large enough effect; inconclusive = small, poorly fitted or top-dose-only effect, or effect the other way, or another doubt; inactive = no such curve, though single readings can be large or run the other way. Non-standard residues stand in square brackets, D forms with d. Residues, ends and D or L forms follow the SMILES beside them. *: point of attachment. Nle = CCCC[C@H](N)C(=O)O; Boc = CC(C)(C)OC(=O)*

molecular target: Alpha-galactosidase A (Homo sapiens) (UniProt P06280); test: Confirmation of Inhibitors of Human alpha-Galactosidase Using Spleen Homogenate; conditions: alpha-galactosidase enzyme activity; series mostly up to 56.2 µM
Method in brief: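 AC50 values come from Hill-equation fits of normalised 4-methylumbelliferone fluorescence (365/440 nm, read after NaOH/glycine stop). Enzyme source: spleen homogenate; substrate 1 mM final; pH 5.0 citrate buffer; 40 min at 37C; compound titration 0.5 nM–58 uM.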

Sequence of Alpha-galactosidase A (Homo sapiens) (P06280 32-429 limits assumed): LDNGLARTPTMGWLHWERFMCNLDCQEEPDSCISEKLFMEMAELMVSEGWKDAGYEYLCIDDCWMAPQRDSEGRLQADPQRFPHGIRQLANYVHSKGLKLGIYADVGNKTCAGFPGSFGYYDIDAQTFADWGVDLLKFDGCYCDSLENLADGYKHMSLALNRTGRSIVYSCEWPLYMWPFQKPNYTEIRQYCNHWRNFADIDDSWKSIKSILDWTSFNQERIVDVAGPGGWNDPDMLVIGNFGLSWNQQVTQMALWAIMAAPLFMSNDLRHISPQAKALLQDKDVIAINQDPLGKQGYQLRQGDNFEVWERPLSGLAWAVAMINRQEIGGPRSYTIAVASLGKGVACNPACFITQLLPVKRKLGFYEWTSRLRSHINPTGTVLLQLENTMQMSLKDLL

outcome, inactive:
O=C(NCCCN1CCOCC1)c1cccs1
COC(=O)c1ccc(CSc2cc(C)c3cccc(C)c3n2)o1
Cc1ccc(S(=O)(=O)NC(=O)NN2CCCCCC2)cc1
COC(=O)c1cccc(S(=O)(=O)N2CCOCC2)c1
Cc1ccc(S(=O)(=O)N2CCN(C(=O)CSc3nc4ccccc4c(=O)[nH]3)CC2)c(C)c1
CN(C)C=Nc1nc2ccccc2nc1N1CCCC1
COc1ccc(/C=C/c2nnc(NC(=O)CSc3ccc(Cl)cc3)s2)cc1
CN(CCO)S(=O)(=O)c1ccc2c(c1)C(=NN)c1cc(S(=O)(=O)N(C)CCO)ccc1-2
COc1ccc(S(=O)(=O)N2CCOCC2)cc1
O=NOc1ccc(/C=C/c2nccc3c2[nH]c2ccccc23)cc1
COCCNS(=O)(=O)c1ccc2c(c1)n(C)c(=O)n2C
Cn1cnc2c(NCc3ccccc3)nc(NCCO)nc21
O=C(Nc1cc(S(=O)(=O)N2CCOCC2)ccc1N1CCCC1)c1cc(=O)[nH]c2ccccc12
O=C(CCc1cccc(S(=O)(=O)N2CCOCC2)c1)NN=C1c2ccccc2-c2ccccc21
O=C(Nc1ccc(OCC(=O)N2CCN(S(=O)(=O)c3ccccc3)CC2)cc1)c1ccco1
Nc1cccc(S(=O)(=O)N2CCOCC2)c1
OC[C@H]1NC[C@@H](O)[C@@H](O)[C@@H]1O
CCCC[C@H](NC(=O)[C@@H]1CCCN1C(=O)[C@H]1CCCN1C(=O)[C@H](Cc1ccccc1)NC(=O)[C@@H](Cc1c[nH]c2ccccc12)NC(=O)[C@H](C)NC(=O)[C@H](CCCN=C(N)N)NC(=O)OC(C)(C)C)C(N)=O (Boc-RA[dW]F[dP]P[Nle]-NH2)
CCOC(=O)Nc1ccc2c(c1)N(C(=O)CN(CC)CC)c1ccccc1CC2
Cc1ccc(S(=O)(=O)N2CCN(CC(=O)N/N=C\c3ccccn3)CC2)cc1
N=c1sccn1CC(=O)Nc1cc(S(=O)(=O)N2CCCC2)ccc1Cl
O=C(O)Cc1sc(-c2cc3ccccc3oc2=O)nc1-c1ccc(Br)cc1
CC/C(=C(\c1ccccc1)c1ccc(OCCN(C)C)cc1)c1ccccc1
O=S(=O)(c1cccnc1)N1CCOCC1
CN(CCO)S(=O)(=O)c1ccc2c(c1)C(=NNC(N)=O)c1cc(S(=O)(=O)N(C)CCO)ccc1-2
N#Cc1c(-c2ccc(F)cc2)cc(-c2cccnc2)nc1N
Cc1ccc(S(=O)(=O)N2CCN(C(=O)N(c3ccccc3)c3ccccc3)CC2)cc1
COc1ccc(/C=C/c2nnc(NC(=O)CSc3ccccc3)s2)cc1
CCCC1(C)Nc2ccccc2-c2nc3ccccc3n21 (configuration not stated)
CCN1CCc2nc(NC(=O)CC(c3ccccc3)c3ccccc3)sc2C1
CC(C)(C)OC(=O)NCCCC[C@H](NC(=O)c1nc[nH]c1C(=O)NCc1ccccc1)C(=O)OC(C)(C)C
O=C(O)c1cc2c(ccc3ccccc32)o1
Oc1ccccc1C1CC(c2cccs2)=NC(c2ccc(Cl)cc2)N1 (configuration not stated)
CNC(=S)/N=C(\Nc1ccc(C)cc1)c1ccccc1
CC(=O)c1cccc(S(=O)(=O)N2CCOCC2)c1
COc1ccc(C(=O)N2CCn3c(C)ccc3C2C)cc1 (configuration not stated)
CC(=O)c1ccc(N2CCN(S(=O)(=O)c3ccc4c(c3)CC(=O)N4)CC2)cc1
